High-throughput results deposited in PubChem BioAssay by ICCB-Longwood Screening Facility, Harvard Medical School.
Vaccinia pol inh: blocks vaccinia virus processive DNA synthesis | normalized absorbance, % (no concentration beside the values) | 0.94% of 46,000 active | in vitro processive DNA synthesis, absorbance read-out; hits give low values | AID 493162; in the data active means normalized absorbance mostly below about 85%, no sharp cut-off; inactive means mostly above about 86%
Starred values were filed as active, the others as inactive. The full list was thinned out, with hits kept by preference.

SMILES | Vaccinia pol inh
CCOC(=O)c1cnc2c(ccc3ccccc32)c1NC1CC(C)(C)NC(C)(C)C1 | 58*
O=C1NC(=S)N(c2ccccc2)C(=O)/C1=C/C=C/c1ccco1 | 53*
Cc1nn(C)c(C)c1NC(=O)/C=C/c1ccco1 | 103
COc1cc2[nH]c(=S)n(CCc3ccccc3)c(=O)c2cc1OC | 95
CC(C)c1ccc(NC(=O)c2cc(S(=O)(=O)N3CCCC3)cn2C)cc1 | 102
O/N=C/C1=C(Cl)c2ccccc2CC1 | 78*
COc1ccc(Cc2cc(-c3cccs3)n[nH]c2=O)c(OC)c1OC | 104
CCOc1ccc2nc(NC(=O)c3ccc(C)cc3)sc2c1 | 103
CN1CCN(C(=O)COc2cc(=O)n(C)c3ccccc23)CC1 | 85
CCOc1cccc2cc(C#N)c(=O)oc12 | 100
COc1ccc(CCNC(=O)CSc2c3c(nc4cc(Cl)ccc24)CCCC3)c(OC)c1 | 103
O=C(/C=C/c1cn(-c2ccccc2)nc1-c1cccs1)NCc1ccccc1 | 101
CN(C)c1ccc(/C=C2\C(=O)N(c3ccccc3)N=C2C(=O)Nc2ccccc2)cc1 | 100
O=C1c2ccccc2NC(c2cccc(O)c2)N1O (configuration not stated) | 96
C=C1c2cccc(O)c2C(O)=C2C(=O)[C@]3(O)C(O)=C(C(N)=O)C(=O)[C@@H](N(C)C)[C@@H]3[C@@H](O)[C@H]12 | 55*
O=C(OCCN1CCCC1=O)c1sc2cc(Cl)ccc2c1Cl | 84
O=C(O)c1ccccc1Nc1ccccc1 | 99
O=C(Nc1nc(-c2ccccc2)cs1)C12CC3CC(CC(C3)C1)C2 | 94
COc1cc(COC(=O)N[C@@H](Cc2c[nH]c3ccccc23)C(=O)O)cc(OC)c1 | 98
CC(=C(C#N)C#N)c1ccccc1 | 83
COc1ccc(C(=O)CN2CCCc3cc(C)ccc32)cc1 | 105
Cn1c2ccccc2c2c3c(c4c5ccccc5n(CCC#N)c4c21)CNC3=O | 98
O=C1CCN(C(=O)c2ccc(Cl)cc2)c2cc3ccccc3cc21 | 99
Cn1c(-c2ccc3nc(-c4ccc(N)cc4)[nH]c3c2)nc2cc(N)ccc21 | 89
COc1ccc(N2CCN(C(c3cccs3)C(C)NC(=O)c3ccccc3OC)CC2)cc1 (configuration not stated) | 105
SMILES | Vaccinia pol inh
O=C(Nc1cccc(C(F)(F)F)c1)C(F)(F)F | 88
Cc1cc(C)nc(NC(N)=NCCc2c[nH]c3ccccc23)n1 | 85*
CCOC(=O)Cn1c(-c2ccc(Cl)cc2)csc1=Nc1ccc(F)cc1 | 100
CC(C)(C)c1cc(/C=C2\SC(=S)NC2=O)cc(C(C)(C)C)c1O | 98
Cc1sc(/N=C/c2c[nH]c3ccccc23)c(C#N)c1C | 92
COc1ccc(Nc2ccnc3ccccc23)cc1 | 98
COC(=O)NC1(C(F)(F)F)Oc2cc(Cl)c(Cl)cc2O1 | 100
Cc1ccc(NC(=S)NN(C)C)cc1 | 103
CCc1cccc2c(=O)c(CN(C)C)c(C)[nH]c12 | 83
O=C(NCc1ccccc1)c1cc(-c2ccccc2)c(N2CCOCC2)s1 | 107
COc1ccc2c(c1)cc1n2CCN=C1N | 90
Cc1ccc(C)n1C(CC(=O)O)c1ccc(C#N)cc1 (configuration not stated) | 106
CC(Oc1ccc(-c2ccccc2)c(F)c1)c1ccnc(N)n1 (configuration not stated) | 96
Cc1cc(C)cc(OC2CCCCC2NS(=O)(=O)c2ccc(Cl)cc2)c1 (configuration not stated) | 100
CCOC(=O)N1CCN(c2cc(NCCC(=O)O)c3c4c(onc24)-c2ccccc2C3=O)CC1 | 70*
COc1cccc(C=Nc2cccc(C(=O)O)c2C)c1O | 94
NC(=O)NC(=O)Cc1ccccc1 | 102
CC(C)Nc1ccc(Nc2ccnc3cc4ccccc4cc23)cc1 | 10*
Cc1cc(C=C2C(=O)OC(C)(C(C)(C)C)OC2=O)c(C)n1-c1ccccc1 (configuration not stated) | 100
O=C(O)/C=C/C(=O)N1CCCC(C(F)(F)F)C1 (configuration not stated) | 90
C(=NCc1cccnc1)c1c2ccccc2cc2ccccc12 | 42*
NC(=O)NC(=O)CC1Nc2ccccc2NC1=O (configuration not stated) | 99
CCOC(=O)c1sc(N2C(=O)C(=O)/C(=C(/O)c3ccc(OC)c(C)c3)C2c2ccccc2)nc1C (configuration not stated) | 69*
COC(=O)c1ccc2c(c1)no[n+]2[O-] | 108
Cc1cc(=O)[nH]c(/N=C(\N)Nc2ccccc2)n1 | 100
SMILES | Vaccinia pol inh
CCOC(=O)c1c(C)c(C(=O)NCc2ccccc2)c(C)n1C | 101
COc1ccc(N=Cc2c(C)c(C#N)c3[nH]c4ccccc4n3c2=O)c(OC)c1 | 101
C=C1c2c(Cl)ccc(O)c2C(O)=C2C(=O)[C@]3(O)C(O)=C(C(N)=O)C(=O)[C@@H](N(C)C)[C@@H]3[C@@H](O)[C@H]12 | 101
CCn1c(C(O)c2cc(C(C)(C)C)c(O)c(C(C)(C)C)c2)nc2ccccc21 (configuration not stated) | 100
O=C(COC(=O)C1CC1)Nc1ccc(I)cc1 | 104
COc1ccc2c(c1)c(C(=O)CSc1ccccc1)c(C)n2C | 95
CCc1ccccc1NC(=O)CCCn1sc2ccccc2c1=O | 98
COc1ccccc1NC(=O)Cn1c(=O)n(Cc2ccccn2)c(=O)c2sc3ccccc3c21 | 102
